DRD3 antagonist – antagonists of human D3 dopamine receptor. D3R cells, DiscoveRx beta-arrestin luminescence, antagonist mode; stronger effect = lower value. actives 2.5% (n = 360,000). P35462. max response, negative = inhibition, %; in the data active means max response below about -50%; inconclusive means no clear call, values can overlap the other calls; further: on the % scale 0 is the no-effect control and ±100 the full control effect
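Cells plated overnight at 1500 cells/well, then exposed to library compounds with dopamine controls for 90 minutes at 37 degrees C. DiscoveRx reagent added for 30–60 minutes at room temperature; luminescence read, quantitative HTS format.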
GLP1R ag – agonists of human GLP-1 receptor; actives 0.007% (n = 380,000); HEK293 GLP-1R CRE-luciferase, luminescence, 4-6 h; cells express a hypersensitive GLP-1R form; Potency, µM (titrated, usually from 45.6 µM), for the others: at the highest dose activation, actives largely listed as activators; further: potency means the concentration at half of the fitted maximal effect; % of control where 0% means no effect
Target sequence (P43220 whole entry, looked up): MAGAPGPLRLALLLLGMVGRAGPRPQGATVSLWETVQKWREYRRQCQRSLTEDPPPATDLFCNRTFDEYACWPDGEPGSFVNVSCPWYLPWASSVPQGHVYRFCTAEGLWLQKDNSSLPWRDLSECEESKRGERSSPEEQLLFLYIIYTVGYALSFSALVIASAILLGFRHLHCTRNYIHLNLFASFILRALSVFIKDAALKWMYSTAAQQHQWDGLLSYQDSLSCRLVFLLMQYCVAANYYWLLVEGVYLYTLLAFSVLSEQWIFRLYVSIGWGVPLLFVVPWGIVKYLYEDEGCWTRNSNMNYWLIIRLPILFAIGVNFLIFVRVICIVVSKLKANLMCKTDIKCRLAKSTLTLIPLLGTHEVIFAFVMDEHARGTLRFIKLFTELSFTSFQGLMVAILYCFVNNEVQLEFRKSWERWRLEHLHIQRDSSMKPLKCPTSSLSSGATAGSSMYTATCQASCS
ClpP mod – qHTS Assay for Activators of ClpP; purified B. subtilis ClpP, FRET peptide cleavage, 20 min; ATP-dependent Clp protease proteolytic subunit (Bacillus subtilis (strain 168)), P80244; AID 651965, 2013; actives 1.9% (n = 340,000); Potency, µM (top dose mostly 57.5 µM), inactives show at the highest dose activity change, negative = active; active means well fitted falling curve with a large enough effect; inconclusive means small, poorly fitted or top-dose-only effect; inactive means no such curve, though single readings can be large or run the other way; further: potency means the concentration at half of the fitted maximal effect; the source files actives as falling curves though it sought activators and does not explain the sign; nearly all actives have a fitted effect of over 65% in size
Target sequence (P80244 whole entry, looked up): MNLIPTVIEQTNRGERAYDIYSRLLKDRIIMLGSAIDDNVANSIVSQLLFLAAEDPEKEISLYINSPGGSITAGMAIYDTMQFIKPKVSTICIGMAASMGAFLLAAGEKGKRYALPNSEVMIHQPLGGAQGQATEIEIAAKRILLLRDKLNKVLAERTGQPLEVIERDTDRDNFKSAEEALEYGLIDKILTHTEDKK
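Purified B. subtilis ClpP, 10 microg/mL final in Tris/HCl pH8 with KCl, BSA, glycerol and Tween-20, cleaved an Abz/nitrotyrosine-quenched decapeptide. Fluorescence (ex 320, em 430) was read at 0 and 20 min at room temperature. Delta was normalized to 5.8 microM ADEP and DMSO/no-enzyme controls.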
DRD3 agonist – agonists of human D3 dopamine receptor. actives 0.58% (n = 410,000). D3R DiscoveRx beta-arrestin cells, luminescence, 90 min. AID 652048. max activation, %; in the data active means max activation above about 30%; further: 0% is about no effect
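Agonist mode: compounds and dopamine controls were applied to plated cells for 90 min at 37 degrees C after an overnight attachment at 1500 cells/well. Luminescent read-out followed 30 - 60 minutes at room temperature with DiscoveRx detection reagent.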
GLP1R cytotox – cytotoxicity in counter-screen for GLP-1R inverse agonists | actives 0.13% (n = 410,000) | HEK293 cAMP-luciferase reporter cells, luminescence, 24 h | Potency, µM (doses to about 38.3 µM), without a hit: top-dose activity change, negative = inhibition, usual class: inhibitors | AID 624418;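 further: loss of luciferase light is scored as toxicity; potency means the concentration at half of the fitted maximal effect; on the % scale 0 is the no-effect control and ±100 the full control effect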
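A 23 nL compound transfer followed 12 hours of cell culture at 37 deg C; exposure then lasted 24 hr. Luciferase assay detection reagent was dispensed and plates read for luminescence after a 12 min room-temperature wait.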
GLP-1R inv ag – inverse agonists of human GLP-1 receptor; AID 624417; actives 1.6% (n = 410,000); P43220; Potency, µM (doses to about 38.3 µM), inactives show top-dose activity change, negative = inhibition, hits mostly inhibitors; HEK293 GLP-1R CRE-luciferase, luminescence, 24 h; GLP-1R form is constitutively active; further: potency means the concentration at half of the fitted maximal effect; on the % scale 0 is the no-effect control and ±100 the full control effect; nearly all actives have a fitted effect of over 55% in size
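Inverse agonism was detected as reduced cAMP-driven luciferase luminescence after 24 h compound treatment. The cells were HEK293 clones expressing constitutively active human GLP-1R with the reporter. Reporter-only and GPR119 cell lines served as counterscreen controls.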
* = called active by the depositor; ? = inconclusive; / = not tested or not shown; [ ] = another dose, or the depositor's remark. Shown are actives, neighbours in structure and some others; about 5.7% of the full set was active somewhere. Unless noted, the call rests on the fitted dose curve; in most records, active means well fitted curve in the direction sought with a large enough effect; inconclusive means small, poorly fitted or top-dose-only effect, or another doubt; inactive means no such curve, though single readings can be large; an effect the other way counts as inactive or inconclusive.

SMILES	DRD3 antagonist	GLP1R ag	ClpP mod	DRD3 agonist	GLP1R cytotox	GLP-1R inv ag
COc1cc(C)ccc1OCCSc1nc2ccc(NC(=O)c3ccccc3F)cc2s1	/	/	11%	2	1%	5%
CC(C)(C)OC(=O)N1CCC(Cc2cc(-c3ccccc3)no2)(C(=O)O)CC1	-7	0%	1%	-18	7%	9%
CCN1CCC[C@H]1CNC(=O)c1c(OC)ccc(Br)c1OC	-55*	4%	2%	-79	1%	10%
CCCCCCSc1ccc(-c2nc3cc(C)ccn3c2NC2CCCCC2)cc1	36	-6%	4%	-12	-23%	?
CC(C(=O)Nc1cc(C(F)(F)F)ccc1Cl)n1nnc2sc3c(c2c1=O)CCCC3 (configuration not stated)	/	/	-2%	-10	13%	-3%
OCC1(CCc2ccccc2)CCCN(CCCc2ccccc2)C1 (configuration not stated)	-70*	10%	/	-22	-23%	?
CC(C)NC(=O)c1ccc2c(=O)n(CC3CCCO3)c(=S)[nH]c2c1 (configuration not stated)	0	1%	4%	0	7%	4%
Oc1ccc2ccccc2c1CN1CCOCC1	-10	3%	/	-7	3%	-21%
Cc1ccc2c(c1)c1cccc3c1n2CCN3CCC(N)=O	-15	9%	14µM*	2	-10%	-16%
CC1CCCCN1CCCNc1ccc(C(CC(N)=O)NC(=O)Cc2ccc(Br)cc2)cc1[N+](=O)[O-] (configuration not stated)	-52*	6%	-2%	1	1%	10%
CCOc1ccc(N(C(=O)CC(C)C)S(=O)(=O)c2ccc3c(c2)oc(=O)n3C)cc1	/	/	-2%	2	-15%	?
O=C(CNC(=O)C1CCCCC1)OCc1cc(=O)oc2ccc3ccccc3c12	-19	-12%	25µM*	3	0%	8%
c1cncc(-c2nn3c(Cn4nnc5ccccc54)nnc3s2)c1	19	19%	-3%	51*	7%	0%
Cc1ccsc1C=C1C(=O)c2ccccc2C1=O	-56*	-6%	1%	-3	-5%	3%
CC(=O)Nc1ccc(/C=C/c2ccnc3ccccc23)cc1	/	/	32%	/	/	/
CC1(C)OC(=O)C(=CNc2ncccn2)C(=O)O1	-68*	-10%	-1%	-16	-8%	-3%
CCCCN(CCCC)c1ncnc2c1cnn2-c1cccc(C)c1	/	/	-18%	-12	27%	?
Fc1ccccc1N1CCN(CC2CC3C=CC2C3)CC1 (configuration not stated)	-71*	-3%	0%	12	-28%	1%
CCOC(=O)COc1ccc(Br)cc1/C=C\c1[nH]c(=O)[nH]c(=O)c1[N+](=O)[O-]	15	-5%	1%	1	-34%	?
Clc1ccc2oc(-c3cccnc3)nc2c1	48	9%	25µM*	3	21%	74%
CN1CCN(c2nc(-c3ccc(Br)cc3)nnc2-c2ccccc2)CC1	-14	25%	-1%	-15	-2%	8.9µM*
COc1cc(C(=O)NCC2CCCO2)cc(OC)c1OC (configuration not stated)	-22	10%	-4%	6	8%	8%
COc1ccccc1N1CCN(C(=O)Nc2cccc(Cl)c2)CC1	-14	-3%	-1%	-15	3%	?
CN1CCN(c2ccc(NC(=O)COc3cccc4ccccc34)cc2)CC1	-28	14%	/	-9	1%	10µM*
Cc1cc(NC(=O)COC(=O)[C@H](Cc2ccccc2)NC(=O)c2ccco2)no1	4	6%	/	-11	-12%	9%
SMILES	DRD3 antagonist	GLP1R ag	ClpP mod	DRD3 agonist	GLP1R cytotox	GLP-1R inv ag
COc1ccccc1NC(=O)CN(C)S(=O)(=O)c1ccc2c(c1)c(=O)n(C)c(=O)n2C	/	0%	0%	1	-8%	0%
Cc1ccc(NC(=O)c2ccc(Nc3c([N+](=O)[O-])cc([N+](=O)[O-])cc3[N+](=O)[O-])cc2)cc1	-77*	-22%	3%	-16	?	0%
CC1(C)Cc2c(cnn2-c2ccccc2)C(=O)/C1=N\NC(=O)c1ccncc1	5	4%	-2%	0	49%	0%
Cc1ccc(S(=O)(=O)NCC(c2ccccc2)N2CCN(c3ccc(F)cc3)CC2)cc1 (configuration not stated)	-16	3%	-10%	-3	-5%	?
CC(=O)OCCN(C)c1cc(SC(C)C)c2nonc2c1[N+](=O)[O-]	-2	3%	-2%	2	-9%[0.307 µM]	4%[0.307 µM]
COc1cc(CNC2CCCC2)cc(Cl)c1OCc1ccccc1F	-7	0%	1%	-5	?	3.5µM*
O=C(Nc1c(C(=O)c2ccc(F)cc2)oc2ccccc12)c1cc(-c2ccccc2)on1	/	/	4%	-5	8%	5%
CC(=O)c1ccc(-n2c(-c3cc(-c4ccco4)[nH]n3)n[nH]c2=S)cc1	-84*	9%	1%	-10	2%	8%
CCN1CCN(c2sc(S(=O)(=O)CC)nc2S(=O)(=O)c2ccc(C)cc2)CC1	-80*	7%	-1%	-8	-3%	-17%
Cc1cc(-c2ccccc2)nc2[nH]n(-c3ccccc3)c(=O)c12	-68*	-3%	0%	-7	-19%	5%
N#CC1(CCCN2CCCCC2)c2ccccc2CCc2ccccc21	-93*	13%	0%	-24	-36%	?
Cc1ccc(F)c(S(=O)(=O)NC(=O)C2(C)CCN2C(=O)c2ccccc2)c1 (configuration not stated)	-23	0%	2%	-6	8%	4%
N[C@H](C(=O)O)c1ccc(O)cc1	/	/	/	-7	/	/
COc1cc(OC)c(NC(=O)CCn2cnc3onc(-c4ccc(F)cc4)c3c2=O)cc1Cl	/	/	-3%	0	9%	-2%
CCOc1ccc(/C=N/Nc2nc(C)cs2)c(O)c1	-6	-7%	-7%	13	3.2µM*	4µM*
O=C(Oc1ccccc1)c1cccc2cccnc12	-54*	2%	0%	-6	-18%	-18%
Cc1csc2nc3ccccc3c(=O)n12	8	3%	14µM*	-6	-7%	58%
CC(=O)Nc1cccc(OCC(=O)NS(=O)(=O)c2ccc(Cl)cc2)c1	-26	-9%	32µM*	1	17%	42%
COc1ccc(N2CCN(S(=O)(=O)CCNC(=O)c3c(F)cccc3Cl)CC2)cc1	/	/	-8%	5	1%	9%

Screening results as filed in PubChem BioAssay.
